The text below walks through data of PubChem BioAssay (NCI).

Structures are written as SMILES. Compounds without any hit were thinned out: in the full panel of roughly 83,000, 20% have a hit.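 A percent growth of 40 corresponds to 60% growth inhibition; 0 means no net growth; -100 means all cells died. Active threshold: below 10.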 A number with no mark means an inactive call. Activity calls are given as the source filed them.

Among the test systems are NCI-H23 lung; NCI-H226 lung; NCI-H322M lung; HOP-62 NSCLC; NCI-H460 lung; HOP-92 NSCLC; NCI-H522 lung; A549/ATCC NSCLC; 786-0 renal; COLO 205 colon; DU-145 prostate; K-562 leukemia; MALME-3M melanoma; MDA-MB-231 breast; RXF 393 renal; SF-268 CNS; SF-295 CNS; SF-539 CNS; UACC-257 melanoma; M14 melanoma.
What all share (assay): NCI-60 one-dose screen, 48 h (100 = growth as untreated, 0 = no growth, -100 = all killed)
Settings in all cases: 10 µM unless noted

As to `O=C(Cc1ccc2c(c1)OCCO2)Nc1nc2ccc(F)cc2s1`, the growth in the experiment on NCI-H23 lung is 87.1%; in the experiment with NCI-H226 lung it was 104%; with NCI-H322M lung, 105%; in the experiment with HOP-62 NSCLC, 93.4%; in the experiment on NCI-H460 lung, 103%; in the experiment on HOP-92 NSCLC, 109%. In addition, the growth is 87.2% in the experiment on NCI-H522 lung; 102% in the experiment on A549/ATCC NSCLC; 104% with 786-0 renal; 124% in the experiment on COLO 205 colon; 107% in the experiment on DU-145 prostate; 76.3% with K-562 leukemia. The growth in the experiment on MALME-3M melanoma was 97.3%; with MDA-MB-231 breast it was 115%; in the experiment with RXF 393 renal, 43%; in the experiment with SF-268 CNS, 119%; with SF-295 CNS it was 106%; in the experiment with SF-539 CNS, 101%. Also, the growth with UACC-257 melanoma is 109%; with M14 melanoma it was 100%.

Take `N[C@@H](Cc1ccccc1)[C@@H](O)C(=O)NCc1ccc(F)cc1`: the growth with NCI-H23 lung is 106%; in the experiment with NCI-H226 lung, 103%; with NCI-H322M lung it was 104%; with HOP-62 NSCLC it was 119%; in the experiment with NCI-H460 lung it was 103%; in the experiment with HOP-92 NSCLC, 94.9%. The growth is 95.9% in the experiment with NCI-H522 lung; 104% in the experiment on A549/ATCC NSCLC; 98.5% with 786-0 renal; 111% in the experiment with COLO 205 colon; 110% in the experiment with DU-145 prostate; 97% with K-562 leukemia. Further, the growth in the experiment on MALME-3M melanoma was 107%; in the experiment with MDA-MB-231 breast, 100%; in the experiment on RXF 393 renal, 118%; in the experiment on SF-268 CNS, 95.7%; in the experiment with SF-295 CNS it was 95.5%; in the experiment with SF-539 CNS, 105%. The growth in the experiment with UACC-257 melanoma is 107%; with M14 melanoma, 101%.

On to `CN(C)CCNc1nc2ccccc2c2c(=O)c3cc(F)ccc3sc12`, for which the growth in the experiment on NCI-H23 lung was 58.6%; with NCI-H226 lung, 83.3%; with NCI-H322M lung, 53%; with HOP-62 NSCLC, 51.9%; in the experiment with NCI-H460 lung, -5.59% (active); in the experiment with HOP-92 NSCLC it was 10%. The growth with NCI-H522 lung is 37.8%; in the experiment with A549/ATCC NSCLC, 38.9%; with 786-0 renal, 54.1%; in the experiment on COLO 205 colon, -39.6% (active); in the experiment with DU-145 prostate, 28.1%; with K-562 leukemia, -36.5% (active). The growth in the experiment with MALME-3M melanoma was 81.9%; in the experiment with MDA-MB-231 breast it was 6.88% (active); in the experiment with RXF 393 renal, 40%; with SF-268 CNS, 45.6%; in the experiment on SF-295 CNS, 71.7%; in the experiment with SF-539 CNS it was 45.3%. The figures for the growth in the experiment with UACC-257 melanoma and in the experiment on M14 melanoma were 91.9% and -77.9% (active), respectively.

In the case of `Cc1nc2ccccc2n1CC1C(=O)NC(=O)NC1=O`, the growth in the experiment with NCI-H23 lung was 102%; in the experiment on NCI-H226 lung it was 114%; in the experiment on NCI-H322M lung, 95.5%; with HOP-62 NSCLC it was 105%; with NCI-H460 lung, 111%; with HOP-92 NSCLC it was 97.8%. In addition, the growth in the experiment with NCI-H522 lung is 94.4%; in the experiment with A549/ATCC NSCLC, 96.4%; in the experiment on 786-0 renal, 103%; in the experiment with COLO 205 colon, 115%; in the experiment on DU-145 prostate, 117%; in the experiment on K-562 leukemia, 94.8%. For the same molecule, the growth is 106% in the experiment with MALME-3M melanoma; 114% with MDA-MB-231 breast; 123% in the experiment on RXF 393 renal; 106% in the experiment on SF-268 CNS; 102% with SF-295 CNS; 100% in the experiment on SF-539 CNS. Further, the growth in the experiment on UACC-257 melanoma was 101%; in the experiment on M14 melanoma, 110%.

Take `O=C(N=c1oc2ccccc2cc1-c1cc2ccccc2[nH]1)Nc1ccc(Cl)cc1`: the growth in the experiment with NCI-H23 lung was 86.2%; in the experiment on NCI-H226 lung, 95.9%; in the experiment with NCI-H322M lung it was 87.8%; with HOP-62 NSCLC, 83.3%; with NCI-H460 lung it was 99.6%; in the experiment on HOP-92 NSCLC it was 95.1%. For the same molecule, the growth in the experiment on NCI-H522 lung was 88.4%; with A549/ATCC NSCLC, 96.1%; with 786-0 renal it was 94.6%; with COLO 205 colon, 122%; in the experiment with DU-145 prostate, 99.2%; in the experiment with K-562 leukemia it was 88.8%. Besides, the growth is 99.2% in the experiment with MALME-3M melanoma; 79.5% in the experiment with MDA-MB-231 breast; 116% in the experiment on RXF 393 renal; 99.3% with SF-268 CNS; 111% in the experiment with SF-295 CNS; 90.6% in the experiment with SF-539 CNS. The growth in the experiment with UACC-257 melanoma is 108%; in the experiment with M14 melanoma, 79.6%.

For the molecule `O=C(Nc1ccc(Cl)cc1F)c1ccccc1O`, the growth in the experiment with NCI-H23 lung is 17%; in the experiment with NCI-H226 lung it was 25.6%; with NCI-H322M lung it was 36.3%; in the experiment on HOP-62 NSCLC, 42.6%; in the experiment with NCI-H460 lung, 27.5%; in the experiment with HOP-92 NSCLC it was -14.5% (active). The growth with NCI-H522 lung was 11%; with A549/ATCC NSCLC it was 46.3%; in the experiment on 786-0 renal, 50.6%; with COLO 205 colon, 98.2%; in the experiment on DU-145 prostate it was 43.1%; with K-562 leukemia, 29.5%. For the same molecule, the growth in the experiment with MALME-3M melanoma is -6.47% (active); in the experiment on MDA-MB-231 breast it was 39.1%; in the experiment with RXF 393 renal, 42.5%; in the experiment with SF-268 CNS, 43.1%; with SF-295 CNS it was 69.7%; with SF-539 CNS, 48.9%. Also, the growth was 14.1% in the experiment on UACC-257 melanoma and 46.4% in the experiment on M14 melanoma.

As for `CN(C)CCN1CCN(c2ncccc2C2Nc3ccccc3-n3cccc32)CC1` (stereo not given), the growth in the experiment on NCI-H23 lung was 96.2%; in the experiment with NCI-H226 lung it was 102%; with NCI-H322M lung, 102%; with HOP-62 NSCLC, 109%; in the experiment on NCI-H460 lung it was 106%; in the experiment on HOP-92 NSCLC it was 84.9%. Moreover, the growth with NCI-H522 lung was 104%; with A549/ATCC NSCLC, 103%; in the experiment on 786-0 renal, 91.8%; in the experiment with COLO 205 colon, -48.6% (active); in the experiment with DU-145 prostate it was 110%; with K-562 leukemia, 89.4%. For the same molecule, the growth was 106% in the experiment with MALME-3M melanoma; 93.6% with MDA-MB-231 breast; 101% in the experiment with RXF 393 renal; 92.3% in the experiment with SF-268 CNS; 103% in the experiment on SF-295 CNS; 101% with SF-539 CNS. Moreover, the growth in the experiment on UACC-257 melanoma was 101%; in the experiment with M14 melanoma it was 106%.

As for `Fc1cc(-c2nnc3sc(-c4ccc(Cl)cc4Cl)nn23)c(Cl)cc1Cl`, the growth with NCI-H23 lung is 83%; with NCI-H226 lung, 97.6%; in the experiment on NCI-H322M lung, 89.7%; in the experiment with HOP-62 NSCLC, 97.9%; with NCI-H460 lung, 57.6%; with HOP-92 NSCLC, 81.5%. Further, the growth with NCI-H522 lung was 86.6%; with A549/ATCC NSCLC, 66.3%; in the experiment on 786-0 renal, 59.6%; with COLO 205 colon, 72.3%; with DU-145 prostate it was 92.7%; in the experiment with K-562 leukemia, 107%. Besides, the growth was 52.3% in the experiment on MALME-3M melanoma; 74.8% in the experiment on MDA-MB-231 breast; 65.4% in the experiment on RXF 393 renal; 71.5% with SF-268 CNS; 78.4% in the experiment with SF-295 CNS; 108% in the experiment on SF-539 CNS. In addition, the figures for the growth in the experiment on UACC-257 melanoma and in the experiment with M14 melanoma were 85.1% and 97.5%, respectively.
